Laboratory results as given in the supplement of paper PMC7411054.
Structures can show the parent of a compound that is named as a salt.

Columns and labels:
Details in all cases: treatment time: 24 h
[1] = tested on: A549-ACTB-RAB5A; test: phenotypically active (imaging signature differs from DMSO and reproducible) at any of 0.3-9 uM (binary (1 = active, 0 = inactive)); higher = active
In short: (§1)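 Two criteria together defined phenotypic activity: deviation and reproducibility. Deviation meant ≥3 of 4 wells beyond the 95th percentile of Euclidean distances in solvent control wells, and reproducibility meant a median replicate Pearson correlation above the 95th percentile of non-replicates. Wells had been treated for 24 h at 0.3, 1, 3 or 9 µM in fifteen gene-edited A549, HepG2 and WPMY1 reporter lines before live imaging.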

[2] = tested on: A549-CANX-COX4; test: as above
In short: as §1

[3] = tested on: A549-GM130-SQSTM1; test: as above
In short: as §1

[4] = tested on: A549-TP53BP1-CLTA; test: as above
In short: as §1

[5] = tested on: A549-TUBA1B-RELA; test: as above
In short: as §1

[6] = tested on: HepG2-ACTB-RAB5A; test: as above
In short: as §1

[7] = tested on: HepG2-CANX-COX4; test: as above
In short: as §1

[8] = tested on: HepG2-GM130-SQSTM1; test: as above
In short: as §1

[9] = tested on: HepG2-TP53BP1-CLTA; test: as above
In short: as §1

[10] = tested on: HepG2-TUBA1B-RELA; test: as above
In short: as §1

[11] = tested on: WPMY1-ACTB-RAB5A; test: as above
In short: as §1

[12] = tested on: WPMY1-CANX-COX4; test: as above
In short: as §1

[13] = tested on: WPMY1-GM130-SQSTM1; test: as above
In short: as §1

[14] = tested on: WPMY1-TP53BP1-CLTA; test: as above
In short: as §1

[15] = tested on: WPMY1-TUBA1B-RELA; test: as above
In short: as §1

[16] = tested on: A549-ACTB-RAB5A; test: lowest phenotypically active concentration; higher = less potent
In short: as §1

[17] = tested on: A549-CANX-COX4; test: as above
In short: as §1

[18] = tested on: A549-GM130-SQSTM1; test: as above
In short: as §1

[19] = tested on: A549-TP53BP1-CLTA; test: as above
In short: as §1

[20] = tested on: A549-TUBA1B-RELA; test: as above
In short: as §1

SMILES | phenotypically active [1] | phenotypically active [2] | phenotypically active [3] | phenotypically active [4] | phenotypically active [5] | phenotypically active [6] | phenotypically active [7] | phenotypically active [8] | phenotypically active [9] | phenotypically active [10] | phenotypically active [11] | phenotypically active [12] | phenotypically active [13] | phenotypically active [14] | phenotypically active [15] | lowest phenotypically active concentration [16] | lowest phenotypically active concentration [17] | lowest phenotypically active concentration [18] | lowest phenotypically active concentration [19] | lowest phenotypically active concentration [20]
C[N+](C)(C)CCCCCC[N+](C)(C)C [Hexamethonium bromide] | 0 (inactive) | 0 (inactive) | 0 (inactive) | 0 (inactive) | 0 (inactive) | 0 (inactive) | 0 (inactive) | 0 (inactive) | 0 (inactive) | 0 (inactive) | 0 (inactive) | 0 (inactive) | 0 (inactive) | 0 (inactive) | 0 (inactive) |  |  |  |  | 
NS(=O)(=O)c1cc2c(cc1Cl)NC(C(Cl)Cl)NS2(=O)=O (stereo not given) [trichlormethiazide] | 0 (inactive) | 0 (inactive) | 0 (inactive) | 0 (inactive) | 0 (inactive) | 0 (inactive) | 0 (inactive) | 0 (inactive) | 0 (inactive) | 0 (inactive) | 0 (inactive) | 0 (inactive) | 0 (inactive) | 0 (inactive) | 0 (inactive) |  |  |  |  | 
C[C@H]1C[C@@H]2[C@H]([C@@H](O)C[C@@]3(C)[C@H]2CC[C@]3(O)C(=O)CO)[C@@]2(C)C=CC(=O)C=C12 [methylprednisolone] | 1 (active) | 1 (active) | 1 (active) | 1 (active) | 1 (active) | 0 (inactive) | 0 (inactive) | 0 (inactive) | 0 (inactive) | 0 (inactive) | 0 (inactive) | 0 (inactive) | 0 (inactive) | 0 (inactive) | 0 (inactive) | ≤ 0.3 µM | ≤ 0.3 µM | ≤ 0.3 µM | ≤ 0.3 µM | ≤ 0.3 µM
C/C=C1/[C@H]2C=C(C)C[C@]1(N)c1ccc(=O)[nH]c1C2 [Huperzine A] | 0 (inactive) | 0 (inactive) | 0 (inactive) | 0 (inactive) | 0 (inactive) | 0 (inactive) | 0 (inactive) | 0 (inactive) | 0 (inactive) | 0 (inactive) | 0 (inactive) | 0 (inactive) | 0 (inactive) | 0 (inactive) | 0 (inactive) |  |  |  |  | 
Cc1cc(Nc2cc(N3CCN(C)CC3)nc(Sc3ccc(NC(=O)C4CC4)cc3)n2)[nH]n1 | 1 (active) | 1 (active) | 1 (active) | 1 (active) | 1 (active) | 1 (active) | 1 (active) | 1 (active) | 1 (active) | 1 (active) | 1 (active) | 1 (active) | 1 (active) | 1 (active) | 1 (active) | ≤ 0.3 µM | ≤ 0.3 µM | ≤ 0.3 µM | ≤ 0.3 µM | ≤ 0.3 µM
C=CC(=O)Nc1cccc(CN2C(=O)N(c3c(Cl)c(OC)cc(OC)c3Cl)Cc3cnc(NCCCCN(CC)CC)nc32)c1 [FIIN 1 hydrochloride] | 1 (active) | 1 (active) | 1 (active) | 1 (active) | 1 (active) | 1 (active) | 1 (active) | 1 (active) | 1 (active) | 1 (active) | 1 (active) | 1 (active) | 1 (active) | 1 (active) | 1 (active) | ≤ 0.3 µM | 3 µM | ≤ 0.3 µM | 3 µM | 1 µM
COc1ccc(-c2cc3c(C)nc(N)nc3n([C@H]3CC[C@H](OCCO)CC3)c2=O)cn1 | 1 (active) | 1 (active) | 1 (active) | 1 (active) | 1 (active) | 1 (active) | 1 (active) | 1 (active) | 1 (active) | 1 (active) | 1 (active) | 1 (active) | 1 (active) | 1 (active) | 1 (active) | ≤ 0.3 µM | ≤ 0.3 µM | ≤ 0.3 µM | ≤ 0.3 µM | ≤ 0.3 µM
COc1cc(N2CCOCC2)ccc1Nc1ncc(Cl)c(Nc2ccccc2NS(C)(=O)=O)n1 | 1 (active) | 1 (active) | 1 (active) | 1 (active) | 1 (active) | 1 (active) | 1 (active) | 1 (active) | 1 (active) | 1 (active) | 1 (active) | 1 (active) | 1 (active) | 1 (active) | 1 (active) | 3 µM | 3 µM | 3 µM | 3 µM | 3 µM
Cc1c(C(=O)N2CCOc3ccc(-c4ccc(N)nc4)cc3C2)ccc(S(C)(=O)=O)c1F | 1 (active) | 1 (active) | 1 (active) | 1 (active) | 1 (active) | 1 (active) | 1 (active) | 1 (active) | 1 (active) | 1 (active) | 1 (active) | 1 (active) | 1 (active) | 1 (active) | 1 (active) | 1 µM | 3 µM | 3 µM | 3 µM | 1 µM
COc1ccccc1S(=O)(=O)Nc1ccc2c(c1)CN(C)C(=O)N2 | 1 (active) | 1 (active) | 1 (active) | 1 (active) | 1 (active) | 1 (active) | 1 (active) | 1 (active) | 1 (active) | 1 (active) | 1 (active) | 1 (active) | 1 (active) | 1 (active) | 1 (active) | 1 µM | 3 µM | 3 µM | 3 µM | 3 µM
CNC(=O)c1ccccc1Sc1ccc2c(/C=C/c3ccccn3)n[nH]c2c1 [Axitinib] | 1 (active) | 1 (active) | 1 (active) | 1 (active) | 1 (active) | 1 (active) | 1 (active) | 1 (active) | 1 (active) | 1 (active) | 1 (active) | 1 (active) | 1 (active) | 1 (active) | 1 (active) | 1 µM | 9 µM | 1 µM | 3 µM | 1 µM
CC(=O)NC1=NN(C(C)=O)C(C)(c2ccccc2)S1 (stereo not given) | 1 (active) | 1 (active) | 1 (active) | 1 (active) | 1 (active) | 1 (active) | 1 (active) | 1 (active) | 1 (active) | 1 (active) | 1 (active) | 1 (active) | 1 (active) | 1 (active) | 1 (active) | 3 µM | 3 µM | 9 µM | 9 µM | 3 µM
COc1ccc2[nH]c(C(=O)c3ccccc3)cc2c1 | 1 (active) | 1 (active) | 1 (active) | 1 (active) | 1 (active) | 1 (active) | 1 (active) | 1 (active) | 1 (active) | 1 (active) | 1 (active) | 1 (active) | 1 (active) | 1 (active) | 1 (active) | ≤ 0.3 µM | ≤ 0.3 µM | ≤ 0.3 µM | ≤ 0.3 µM | ≤ 0.3 µM
Cc1cnc(NC(=O)Nc2cc(Br)c(C)cc2OC[C@@H]2CNCCO2)cn1 | 1 (active) | 1 (active) | 1 (active) | 1 (active) | 1 (active) | 1 (active) | 1 (active) | 1 (active) | 1 (active) | 1 (active) | 1 (active) | 1 (active) | 1 (active) | 1 (active) | 1 (active) | 3 µM | 3 µM | 3 µM | 1 µM | 1 µM
Clc1ccc(C2(c3ccc(-c4cn[nH]c4)cc3)CCNCC2)cc1 | 1 (active) | 1 (active) | 1 (active) | 1 (active) | 1 (active) | 1 (active) | 1 (active) | 1 (active) | 1 (active) | 1 (active) | 1 (active) | 1 (active) | 1 (active) | 1 (active) | 1 (active) | ≤ 0.3 µM | ≤ 0.3 µM | ≤ 0.3 µM | ≤ 0.3 µM | ≤ 0.3 µM
Cc1cc(Nc2ncc3c(n2)N(C)C(=O)N(c2cc(NC(=O)c4cccc(C(F)(F)F)c4)ccc2C)C3)n(C)n1 [Pluripotin] | 1 (active) | 1 (active) | 1 (active) | 1 (active) | 1 (active) | 1 (active) | 1 (active) | 1 (active) | 1 (active) | 1 (active) | 1 (active) | 1 (active) | 1 (active) | 1 (active) | 1 (active) | ≤ 0.3 µM | ≤ 0.3 µM | ≤ 0.3 µM | ≤ 0.3 µM | ≤ 0.3 µM
CN(C)c1ccc(C(=O)NCCCCCCC(=O)NO)cc1 | 1 (active) | 1 (active) | 1 (active) | 1 (active) | 1 (active) | 1 (active) | 1 (active) | 1 (active) | 1 (active) | 1 (active) | 1 (active) | 1 (active) | 1 (active) | 1 (active) | 1 (active) | ≤ 0.3 µM | ≤ 0.3 µM | 1 µM | ≤ 0.3 µM | ≤ 0.3 µM
O=C(c1cccc(Cl)c1F)N1CCN(Cc2cccc(Nc3nccs3)n2)CC1 | 1 (active) | 1 (active) | 1 (active) | 1 (active) | 1 (active) | 1 (active) | 1 (active) | 1 (active) | 1 (active) | 1 (active) | 1 (active) | 1 (active) | 1 (active) | 1 (active) | 1 (active) | ≤ 0.3 µM | 1 µM | 1 µM | 1 µM | 1 µM
CO[C@H]1C[C@@H]2CC[C@@H](C)[C@@](O)(O2)C(=O)C(=O)N2CCCC[C@H]2C(=O)O[C@H]([C@H](C)C[C@@H]2CC[C@@H](OC(=O)C(C)(CO)CO)[C@H](OC)C2)CC(=O)[C@H](C)C=C(C)[C@@H](O)[C@@H](OC)C(=O)[C@H](C)C[C@H](C)C=CC=CC=C1C [Temsirolimus] | 1 (active) | 1 (active) | 1 (active) | 1 (active) | 1 (active) | 1 (active) | 1 (active) | 1 (active) | 1 (active) | 1 (active) | 1 (active) | 1 (active) | 1 (active) | 1 (active) | 1 (active) | ≤ 0.3 µM | ≤ 0.3 µM | ≤ 0.3 µM | 3 µM | ≤ 0.3 µM
Cc1ccc(-n2nc(C(C)(C)C)cc2NC(=O)Nc2ccc(OCCN3CCOCC3)c3ccccc23)cc1 | 1 (active) | 1 (active) | 1 (active) | 1 (active) | 1 (active) | 1 (active) | 1 (active) | 1 (active) | 1 (active) | 1 (active) | 1 (active) | 1 (active) | 1 (active) | 1 (active) | 1 (active) | 3 µM | 9 µM | 3 µM | 9 µM | 3 µM
O=C(CCCCCN1C(=O)c2cccc3cccc(c23)C1=O)NO [Scriptaid] | 1 (active) | 1 (active) | 1 (active) | 1 (active) | 1 (active) | 1 (active) | 1 (active) | 1 (active) | 1 (active) | 1 (active) | 1 (active) | 1 (active) | 1 (active) | 1 (active) | 1 (active) | ≤ 0.3 µM | 1 µM | ≤ 0.3 µM | 1 µM | ≤ 0.3 µM
CCN(CC)c1ccc(/C=N/NC(=O)c2ccncc2)c(O)c1 | 1 (active) | 1 (active) | 1 (active) | 1 (active) | 1 (active) | 1 (active) | 1 (active) | 1 (active) | 1 (active) | 1 (active) | 1 (active) | 1 (active) | 1 (active) | 1 (active) | 1 (active) | ≤ 0.3 µM | 1 µM | 1 µM | 1 µM | 1 µM
